MCF10A rerep – A quantitative high throughput screen for small molecules that induce DNA re-replication in MCF 10a normal breast cells | MCF 10A DNA re-replication, Hoechst nuclear intensity, 48 h | Potency, µM (series often up to 46.1 µM), inactives show at the top dose activity, positive = re-replication, hits mostly activators | 350,000 tested, 2.9% active | AID 624296, 2012; note: % of control where 0% means no effect; nearly all actives have a fitted effect of over 50% in size
12-LOX inh – Primary qHTS assay for inhibitors of human arachidonate 12S-lipoxygenase (ALOX12): Round 2 | Polyunsaturated fatty acid lipoxygenase ALOX12 (Homo sapiens), P18054 | purified 12hLO, xylenol orange hydroperoxide absorbance | Potency, µM (titrated, usually from 108 µM), inactives show at the top dose activity change, negative = inhibition, hits mostly inhibitors | 580,000 tested, 1.1% active | AID 1671190, 2021; note: % is set by controls: 0 for no effect and ±100 for the full control effect
Target sequence (P18054 whole entry, looked up): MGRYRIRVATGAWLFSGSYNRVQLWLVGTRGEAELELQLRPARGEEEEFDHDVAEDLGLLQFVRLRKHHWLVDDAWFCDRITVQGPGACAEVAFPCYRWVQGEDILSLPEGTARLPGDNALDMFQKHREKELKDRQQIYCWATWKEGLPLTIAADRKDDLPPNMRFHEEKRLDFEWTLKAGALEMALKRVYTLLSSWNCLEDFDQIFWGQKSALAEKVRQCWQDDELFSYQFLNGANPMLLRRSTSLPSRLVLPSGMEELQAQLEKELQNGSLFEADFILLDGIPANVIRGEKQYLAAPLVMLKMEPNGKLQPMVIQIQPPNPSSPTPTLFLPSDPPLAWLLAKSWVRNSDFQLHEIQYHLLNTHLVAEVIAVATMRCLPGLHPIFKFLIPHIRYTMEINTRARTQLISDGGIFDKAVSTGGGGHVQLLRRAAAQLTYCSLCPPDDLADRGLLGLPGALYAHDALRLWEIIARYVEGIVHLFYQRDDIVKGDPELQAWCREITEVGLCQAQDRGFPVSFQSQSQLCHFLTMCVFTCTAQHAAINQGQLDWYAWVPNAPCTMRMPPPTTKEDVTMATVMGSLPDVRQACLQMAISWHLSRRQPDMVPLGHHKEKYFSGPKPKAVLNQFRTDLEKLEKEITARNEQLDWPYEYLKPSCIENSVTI
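Hydroperoxide product was detected by ferrous iron/xylenol orange as the 573 to 405 nm absorbance ratio. Arachidonic acid at 40 uM (final) was turned over for 30 min at room temperature by 150 nM human 12hLO, pH 7.0 Hepes buffer, after 15 min compound preincubation.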
KB-3-1 cytotox – qHTS assay for MDR1-selective chemotherapeutics: Primary screen using the parental adenocarcinoma cell KB-3-1. KB-3-1 viability, CellTiter-Glo ATP luminescence, 72 h. Potency, µM (highest dose often 46.1 µM), usual class: cytotoxic. 400,000 tested, 1.4% active. AID 1347075, 2019; note: % is set by controls: 0 for no effect and ±100 for the full control effect; nearly all actives have a fitted effect of over 60% in size
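KB-3-1 parental drug-naive adenocarcinoma cells in DMEM/10% FBS, incubated 72 h at 37 C with pin-transferred compounds across a concentration series. Viability by CellTiter-Glo luminescence; concentration-response curves fitted after normalization.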
KB-V1 cytotox – qHTS assay for MDR1-selective chemotherapeutics: Primary screen using the drug-selected MDR subline cells KB-V1 | KB-V1 MDR cells viability, CellTiter-Glo, 72 h | Potency, µM (top dose mostly 46.1 µM), hits mostly cytotoxic | 400,000 tested, 3.4% active | AID 1347076, 2019; note: % is set by controls: 0 for no effect and ±100 for the full control effect; nearly all actives have a fitted effect of over 60% in size
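Cytotoxicity toward P-gp-expressing KB-V1 cells was determined as loss of CellTiter-Glo luminescence after 72 h at 37 degrees C. Compounds were tested in quantitative HTS format across a concentration range, with curves fitted to normalized data.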
PINK1 expr mod – A Quantitative High throughput Screen to Identify Chemical Modulators of PINK1 Expression; AID 624263, 2012; PINK1 immunofluorescence, high-content cytometry, 24 h; 410,000 tested, 0.2% active; Potency, µM (doses to about 76.6 µM), for the others: at the highest dose activation (PINK1 increase), actives largely listed as activators; active = well fitted activation curve with a large enough effect; inconclusive = small, poorly fitted or top-dose-only effect; cell line not stated here; note: % of control where 0% means no effect; nearly all actives have a fitted effect of over 65% in size
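A stable cell line was treated with compounds at 5 concentrations for 24 hours, with CCCP as control. PINK1 levels and mitochondrial localization were measured by immunofluorescence with mitochondrial, cell and nuclear markers after fixation, read by laser-scanning cytometry.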
SW480 rereplic – A quantitative high throughput screen for small molecules that induce DNA re-replication in SW480 colon adenocarcinoma cells; SW480 DNA re-replication, Hoechst DNA content imaging, 48 h; Potency, µM (titrated, usually from 46.1 µM), for inactives: at the highest dose re-replication activation, most hits filed as activators; 340,000 tested, 1.8% active; note: % of control where 0% means no effect; nearly all actives have a fitted effect of over 55% in size
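SW480 cells exposed to compounds for 48 hr at 37 C, 5% CO2, then Hoechst-stained 40 min. Nuclear DNA content imaged by fluorescence scanning (405 nm excitation, 500-530 nm emission); re-replication scored as increased high-intensity nuclei.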
Numbers without * were called inactive; i = inactive; ? = inconclusive; · = no result given; ! = a repeat was not active; [ ] = dose if it differs, or a comment. Only some compounds are listed: those with a hit (about 5.8% of all), similar ones and a draw of the others. Unless noted, calls come from the whole dose curve; as a rule, active = well fitted curve in the direction sought with a large enough effect; inconclusive = small, poorly fitted or top-dose-only effect, or another doubt; inactive = no such curve, though single readings can be large; an effect the other way counts as inactive or inconclusive. Potency is the fitted concentration of half-maximal effect.

SMILES	MCF10A rerep	12-LOX inh	KB-3-1 cytotox	KB-V1 cytotox	PINK1 expr mod	SW480 rereplic
CCOC(=O)N1CCN(C(=O)c2cc3sccc3n2C)CC1	1%	-22%	i	13µM*	-3%[38.3 µM]	-5%
O=C(NCCOC(=O)c1ccc(Cl)cc1)c1cccnc1	3.7µM*	?	i	i	1%[38.3 µM]	4%
COC(=O)[C@@]12C[C@@H](CC(=O)N3CCCC3)C(=O)N(Cc3cccc4ccccc34)C1=CCC(C)(C)C2	·	8%	?	13µM*	·	·
Cc1ccc(C(=O)Nc2cccc3[nH]c(C(F)(F)F)nc23)cc1	?	0%	16µM*	18µM*	?	25%
CCCCn1c(NC(=S)Nc2ccccc2)nc2ccccc21	?	18µM*	?	?	-3%	16µM*
COc1cc(/C=C/C(=O)c2ccc3c(c2)OCO3)cc(OC)c1OC	179%	·	?	21µM*	5%	284%
CC1(CCCCc2ccccc2)COc2ccc(C(=O)Nc3cccnc3)cc2N1 (stereo unspecified)	·	18%[176 µM]	·	·	·	·
O=[N+]([O-])c1ccc(NC(=S)Nc2ccc3c(c2)CCC3)cc1	·	40µM*	·	·	·	·
CC[n+]1c(/C=C2\C=C(C)CC(C)C2)sc2ccccc21 (stereo unspecified)	23µM*	·	i	i	?	2%
CNC(=O)c1ccc(-c2nc(CN3CCN(C(=O)Nc4cccc(Cl)c4)CC3)c(C)o2)cc1	·	38%	·	·	·	·
O=[N+]([O-])c1ccc(N/N=C/c2ccc[nH]2)cc1	22%	35µM*	i	?	?	19%
O=C(c1ccccc1)n1nc(-c2ccccc2)nc1NCc1ccc(F)cc1	·	-21%	i	i	5%	·
Cc1cc(C)c(NC(=O)CSc2nnc(CN3CCOCC3)n2C)c(C)c1	-3%	-18%	i	i	-1%	29µM*
CCOC(=O)NC(CN)c1ccccc1 (stereo unspecified)	·	9%	·	·	·	·
CC(NC(=O)CSc1ncnc2ccccc12)c1ccccc1 (stereo unspecified)	·	38%	·	·	·	·
COc1ccc(/C=N\NC(=O)c2ccccc2Cl)cc1COc1c(F)c(F)c(F)c(F)c1F	9.2µM*	10%	?	i	3%	?
COc1ccc(OC)c(/C=C/c2ccc3ccccc3[n+]2C)c1	·	·	?	i	?	·
CCN1c2cc(C)ccc2-n2cccc2C12CCN(C(=O)Nc1cc(OC)ccc1OC)CC2	·	-27%	·	·	·	·
COc1ccc(-c2cn[nH]c2-c2ccc(OCCN3CCCCC3)cc2O)cc1	·	-18%	·	·	·	·
CCCN1CNC(=S)N(c2ccc(C(=O)OCC)cc2)C1	-12%	0%	i	i	-1%	-33%
CC1Oc2ccc(-c3csc(NC(=O)c4cccs4)n3)cc2NC1=O (stereo unspecified)	·	12%	·	·	·	·
COc1ccccc1CC(=O)N1CCN(c2cccc(C(F)(F)F)c2)CC1	5%	?	i	12µM*	2%[38.3 µM]	-3%
S=C(NCCc1ccccc1)NC1CCCCCC1	3%	?	i	i	-1%	1%
CCc1ccccc1NC(=O)c1nn(Cc2ccccc2)c(=O)c2ccccc12	·	10%	·	·	·	·
Cc1ccc(NS(=O)(=O)c2cccc(C(=O)N3CCCCCC3)c2)cc1	-3%	-20%	i	i	-2%	3%
SMILES	MCF10A rerep	12-LOX inh	KB-3-1 cytotox	KB-V1 cytotox	PINK1 expr mod	SW480 rereplic
CCOc1ccc(-c2noc(CCCC(=O)NC3CCCC3)n2)cc1OC	0%	-7%	i	8.2µM*	4%	-9%
c1cc(SSc2ccncc2)ccn1	0%	6.3µM*	i	i	-1%	22%
CC[n+]1c(C)ccc2ccccc21	·	16µM*	·	·	·	·
Cc1nn2cc(-c3cccc(Cl)c3)cnc2c1Br	?	10%	i	?	2%	?
CN(C)C(=O)C1CCCN1S(=O)(=O)c1c(Cl)cccc1Cl (stereo unspecified)	·	-25%	·	·	·	·
Cc1cc(C)n(-c2nc(NCC3CCCO3)c3c4c(sc3n2)COC(C)(C)C4)n1 (stereo unspecified)	?	0%	16µM*	?	3%	17%
CCc1cc2cc(C(=O)N3CCN(Cc4ccccc4)CC3)sc2s1	?	496%	21µM*	15µM*	16%	-8%
CC(C)CN(C(=O)CSc1ccc2ccccc2n1)C1CCS(=O)(=O)C1 (stereo unspecified)	·	3%	·	·	·	·
CCCCN(C)Cc1c(O)ccc2c(-c3ccccc3)cc(=O)oc12	-2%	-9%	?	10µM*	0%	-17%
CCOc1cc(/C=C2\CN(C)C/C(=C\c3ccc(O)c(OCC)c3)C2=O)ccc1O	0.73µM*	?	7.3µM*	21µM*	-2%	1.6µM*
CCN(CC)C(=O)CCc1c(C)nn(-c2ccccc2)c1Oc1ccccc1	·	19%	·	·	·	·
CC(C)(C)c1ccc(OCCCNCc2ccccc2)cc1	23µM*	?	?	i	-1%	23µM*
Cc1ccccc1N=C/C=C1\N(C)c2ccccc2C1(C)C	?	?	i	23µM*	-3%	?
O=C(O)c1ccc2[nH]c3c(c2c1)CCCC3	-15%	81%	i	i	0%	?
O=C(N/N=C/c1ccc([N+](=O)[O-])o1)c1cc(-c2cccc(Br)c2)nc2ccccc12	29%	?	?	?	11%	15%[9.22 µM]
Cc1cc(C)n(-c2nc3c(c(=O)n(C)c(=O)n3C)n2Cc2c(F)cccc2Cl)n1	·	43%	·	·	·	·
O=C(O)CCCNS(=O)(=O)c1ccc(C(=O)O)cc1	·	-29%	·	·	·	·
ClCCn1cnc2c(SCc3ccccc3Cl)ncnc21	9%	?	?	?	-1%	8%
Cc1ccc(S(=O)(=O)Nc2ccc3c(c2)CCC3)cc1	12%	-18%	?	21µM*	?	-96%
O=C(NC(=S)Nc1cc(-c2nc3ccccc3[nH]2)ccc1Cl)c1ccc2c(c1)OCO2	3.3µM*	?	18µM*	7.3µM*	-6%	5.8µM*
COc1cccc(Oc2coc3cc(OCC#N)ccc3c2=O)c1	·	7%	·	·	·	·
